Out of some 69,000 compounds screened, about 8,600 (12%) showed an effect of 50% or more. The sample holds strong results, similar compounds and a random draw of the others, so the mix is not that of the screen.
Tested on: Plasmodium berghei
Test: Screen against P. berghei liver stage (PbLuc), transformed with Luciferase, at 10uM
Assay type: functional, HepG2
Details: tested at 10 uM

| SMILES | INHIBITION [%] |
| --- | --- |
| O=C(NC1CCN(CC2CC2)C1)N1CCC(OC2CCCCC2)CC1 (stereo not given) | 74 |
| Cc1ccc(NC2CCN(C(=O)Cc3c(C)noc3C)CC2)nn1 | 28.38 |
| CSc1ncccc1C(=O)N1C[C@@H]2CC[C@H]1CN(c1cnccn1)C2 | 0.139 |
| C=Cn1ncc(CN2C[C@@H]3C[C@@H](O)CN3C[C@@H]2Cc2ccccc2)c1C | 42.6 |
| CS(=O)(=O)NCc1cncc2c1CCN(C(=O)c1cccnc1)C2 | 4.57 |
| CC(C)NC(=O)[C@H]1C[C@@H]2[C@@H](C1)OCCN2CC1CC1 | 48.2 |
| CCn1cc(C(=O)N2C[C@H]3CC(Oc4ccccc4)C[C@H]3C2)cn1 (stereo not given in full) | -17.715 |
| CN1C[C@H](c2ccccc2)[C@H]2CN(C(=O)Cc3ccc(O)cc3)CC[C@H]21 | 27.35 |
| N#Cc1cccnc1N1CCC(C2CCCCCN2C(=O)C2CC2)CC1 (stereo not given) | -1.3 |
| CCN1C[C@H]2CCN(c3ncccn3)CC[C@H]2S1(=O)=O | -41.6 |
| COc1cc(I)c(Cl)cc1C(=O)N(C)CC(C)(C)O | 29 |
| c1ccc2c(Cc3nnc([C@H]4CCN(CC5CC5)C4)o3)c[nH]c2c1 | 5.96 |
| O=C(c1csc2nc(-c3ccc(Cl)cc3)cn12)N1CCCC(CO)C1 (stereo not given) | -16.6 |
| CCN1C(=O)[C@H]2CN(CC(C)C)C[C@H]2C12CCN(S(C)(=O)=O)CC2 | 20.1 |
| CCCOc1ncccc1CNc1nnc(C)c(C)c1C#N | 41.15 |
| CC(C)c1nc2c(n1C)CCN(Cc1cccc(C(N)=O)c1)C2 | 34 |
| NCCN1CCC(c2nnc(Cn3ccnc3)n2C2CC2)CC1 | 62.3 |
| Cc1nc(CN(C)C2CCN(CCCOc3ccccc3C)C2)no1 (stereo not given) | 27.4 |
| O=C(O)c1cncc(Cc2ccc(F)cc2)c1 | -3.02 |
| COc1cc(C)ccc1OCCC(=O)N1CCCC(n2cncn2)C1 (stereo not given) | -16 |
| CC(C)Cn1nnnc1SC(C(=O)NCc1cccnc1)C(C)C (stereo not given) | 16.9 |
| CC(C)N1CCC(C(=O)N2CCCN(c3ccccc3)CC2)CC1 | 33.9 |
| COCCS(=O)(=O)NC(C)c1ccccc1Br (stereo not given) | 4.34 |
| CC(C)CCN1C[C@@H]2C[C@H](C(=O)NCC(C)C)[C@H](C1)O2 | 61.3 |
| COc1ccc(Oc2ccc(C(F)(F)F)cn2)cc1CN1CCCC1 | 63.7 |
| CSCC(CCO)NC(=O)Nc1ccc(C)cc1Br (stereo not given) | 36.8 |
| CCN(CC)C(=O)C1CCC2(CCNCC2)O1 (stereo not given) | 57.9 |

| SMILES | INHIBITION [%] |
| --- | --- |
| CCC[C@H]1CN(S(C)(=O)=O)C[C@@H]1NC(=O)COC(C)C | 34.9 |
| Cc1cc(COC(=O)[C@@H]2Cc3ccccc3CN2S(C)(=O)=O)no1 | 5.91 |
| CC(=O)N1CCCN(C(=O)c2oc(Br)cc2C)CC1 | 58.5 |
| CCc1noc(C(C)SCCS(C)(=O)=O)n1 (stereo not given) | 64.6 |
| O=C1NCCCc2[nH]c(Cc3cccc(Cl)c3)nc21 | 32 |
| COc1cccc(-n2cc(CN(C)Cc3ccnc(C(C)C)n3)cn2)c1 | 15.005 |
| Cc1noc(CN(Cc2cccs2)C2CC2)n1 | 47.3 |
| CCc1ccc(CN2CC[C@H]3[C@H]2CC(=O)N3Cc2cccc(C)n2)o1 | 30.9 |
| O=C(Cc1c[nH]c(=O)[nH]c1=O)N1CCCCC1CCc1ccccc1 (stereo not given) | -28 |
| O=C(c1cccc(N2CCCC2=O)c1)N1CCCC(n2cccn2)C1 (stereo not given) | -21.35 |
| CCC(CNC1CCN(C(C)=O)CC1)Oc1cccc(C)c1 (stereo not given) | 61.5 |
| CS(=O)(=O)NCc1cncc2c1CCN(CC1CCOC1)C2 (stereo not given) | 53.4 |
| COCCN1C[C@H]2CC[C@@]3(N=C(C)N(CC4CC4)C3=O)[C@H]2C1 | -26.5 |
| Cc1ccc(CN2CCC3(CC2)CC(c2cccnc2)C(=O)N3C)o1 (stereo not given) | 55.4 |
| CC(Cn1ccnc1)NC(=O)N1CCN(Cc2ccco2)CC1 (stereo not given) | -13.65 |
| COCCN1CCC(NC(=O)Cn2cc(C)c3ccccc32)CC1 | 17.4 |
| CC(C)n1nc2c(cc1=O)CN(Cc1nnc(C3CC3)o1)CC2 | -25.9 |
| CN(C)S(=O)(=O)N1C[C@H]2CCC[C@@]2(COc2cccnc2)C1 | -16.9 |
| Cn1ccc(N2CCCC(NC(=O)c3ccc(Cl)o3)C2=O)n1 (stereo not given) | -34.8 |
| CN(CCc1ccccc1)Cc1cnc(C2(C)CCCCO2)nc1 (stereo not given) | 10.871 |
| Cc1nc(C)n(CC2CN(Cc3cccc(C#N)c3)CCO2)n1 (stereo not given) | 10.5 |
| Cc1cccc(C(=O)N2CCCn3c(CN4CCCCC4)nnc3C2)c1 | 25.2 |
| Cc1nc(C)n(CCNC(=O)C2(C)CC(c3ccccc3)=NO2)n1 (stereo not given) | 23 |
| CC(C)(C)CC(=O)N1CCC(c2nn(CCN)c3nccnc23)C1 (stereo not given) | -3.31 |
| Cc1ccc(-c2nc(CN3CCCC(Cn4cncn4)C3)cs2)o1 (stereo not given) | -7.35 |
| CCOc1cccc(C2CC(=O)NCc3nc(N)sc32)c1 (stereo not given) | 42.2 |
| O=S(=O)(c1cnccc1N1CCN(CCO)CC1)N1CCOCC1 | 36.8 |

| SMILES | INHIBITION [%] |
| --- | --- |
| Cc1nc2n(n1)CC(NCc1nc(C)c(C)o1)CC2 (stereo not given) | -67.9 |
| O=C(CN1CCN(c2nccs2)CC1)Nc1cccnc1 | -24.2 |
| O=C1OCCN1CCSc1nnnn1C1CCOCC1 | 54.5 |
| Cc1cc(CC(C)Nc2ncc(C)c(N(C)C)n2)[nH]n1 (stereo not given) | 63.7 |
| CO[C@H]1C[C@@H](O)C12CCN(C(=O)CCCOc1ccccc1)CC2 | 72.3 |
| CN(C)CCN(C)C(=O)Cn1cccc2cc(-c3ccc(F)cc3)nc1-2 | 26.7 |
| NC(=O)c1ccc(OCC(=O)NS(=O)(=O)c2ccc3c(c2)CCC3)cc1 | 15.533 |
| Cc1nc(NCCc2ccccc2)cc(C(=O)N2CCOCC2)n1 | 38.5 |
| COc1c(C2CCCN2CC(=O)Nc2nc(C)cs2)c(C)nn1C (stereo not given) | 31.9 |
| CC(C)(C)n1ncc(C(=O)NCCCC(N)=O)c1C(F)(F)F | 26.9 |
| CCc1ccc(C(=O)NC(C)c2ccc(S(C)(=O)=O)c(F)c2)o1 (stereo not given) | 6.33 |
| Cn1c(N)c2c(=O)n(C)c(-c3ccc(Cl)cc3)cc2c(C#N)c1=O | -26.3 |
| CN(C)CC(C)(C)Cn1cnc(-c2ccccc2)c1-c1cccc(O)c1 | -39.3 |
| CCSc1cc(C(=O)NCCNC(=O)Cc2ccccc2)ccn1 | 26.9 |
| Cc1cnn(C2CCCN(C(=O)CCc3ccncc3)C2)c1 (stereo not given) | 26.4 |
| CCOCC1CN(Cc2cnn(C)c2)Cc2ncn(C)c21 (stereo not given) | 36.9 |
| O=C(C1CCOCC1)N1CCOC(CC2CCCCC2)C1 (stereo not given) | 54.8 |
| COCCO[C@H]1CCN(c2ccc(C)nn2)[C@H]1Cc1cccnc1 | 5.68 |
| CNS(=O)(=O)CCCN1CCN(C(C#N)c2ccccc2)CC1 (stereo not given) | 47.3 |
| C[C@H](NC(=O)c1cccc(CCC(C)(C)O)c1)C(N)=O | 10.3 |
| OCC1(CC2CCCCO2)CCN(c2cnc3ccccc3n2)CC1 (stereo not given) | 83.9 |
| O=C(c1cc(Cl)c2c(c1)OCO2)N1CCCC(n2cncn2)C1 (stereo not given) | 29.7 |
| COc1cc(NCC(c2ccccn2)N2CCOCC2)ncn1 (stereo not given) | 6.26 |
| COc1c(CNCc2ccc(CS(C)(=O)=O)cc2)c(C)nn1C | 43.2 |
| O=C(c1ccsc1)N1C[C@@H]2C[C@@H](c3nnc(C4CC4)o3)O[C@@H]2C1 | -31.6 |
| CC(=O)N1CCN(C(=O)c2csc(-c3ccc(C)cc3C)n2)CC1 | 17 |
| Cc1occc1C(=O)N1C[C@@H]2CCCO[C@@H]2[C@H](NS(C)(=O)=O)C1 | 43 |

| SMILES | INHIBITION [%] |
| --- | --- |
| COc1cc2cc3c(nc2cc1OC)OCCN(CC1CC1)C3 | -7.66 |
| c1nnc(Nc2cncc(C3CCCN3)n2)s1 (stereo not given) | 13.285 |
| c1cnc2c(C3CCN(Cc4ccsc4)CC3)n[nH]c2n1 | 64.8 |
| CC1=N[C@@]2(CC[C@@H]3CN(CC4CC4)C[C@@H]32)C(=O)N1CC1CC1 | 12.4 |
| Cc1cc(C)n(CC2CCCCN2CCC(=O)Nc2cc(C)on2)n1 (stereo not given) | 12.7 |
| CN(C)C(=O)C1CN(Cc2nccs2)CCN(S(C)(=O)=O)C1 (stereo not given) | 7.52 |
| CN(CC(=O)Nc1ccncc1)C1CCCN(c2cccnn2)C1 (stereo not given) | 4.52 |
| Cc1nn(C)c(C)c1C1CCCN1CC(=O)NCc1ccccn1 (stereo not given) | 26.5 |
| CCOC(=O)CCCNC(=O)CN1CCN(c2ncccn2)CC1 | 1.81 |
| CCCc1cnc(C)nc1N1CCC(Cc2ccc(CO)cc2)C1 (stereo not given) | 75 |
| CN1CCN(C(=O)c2cn(-c3ccc(C(F)(F)F)cn3)nn2)CC1 | 59.1 |
| CC(C)=CCC1(CO)CCCN(S(=O)(=O)N2CCCC2)C1 (stereo not given) | 91.2 |
| COCC(=O)N1CCCC1c1nc(C)c2c(n1)N(CC(C)C)C(=O)CC2 (stereo not given) | -16.9 |
| Cc1ccc(N2CCO[C@H]3CN(Cc4cnn(C)c4)C[C@H]32)nn1 | 25.6 |
| CCc1oc(C(=O)N2CCC(N(CC)C(C)=O)C2)cc1CN(CC)CC (stereo not given) | 19.4 |
| Cc1nnc(C(C)Nc2cccc(COCCc3ccccc3)c2)o1 (stereo not given) | 19.7 |
| CN1CC(C(=O)NCc2ccc(Br)cc2F)CC1=O (stereo not given) | -18.5 |
| CCOc1ccc(C(=O)CCC(=O)N(C)Cc2nc(C)c[nH]2)cc1C | 63.4 |
| CCCn1nc2c(cc1=O)CN(CCN1CCCC1=O)CC2 | -7.35 |
| CCOC(=O)C(C)NC(=O)N1CCN(c2nc3ccccc3n2C)CC1 (stereo not given) | 45 |
| Cc1n[nH]c(C)c1-c1nccnc1CC1CCNC1 (stereo not given) | 25 |
| Cc1ccc(CNC(C)c2ccc(OCC(=O)NC3CC3)cc2)o1 (stereo not given) | 40 |
| CC1CN(C(=O)NCc2cccc(C#N)c2)CCN1CC(F)(F)F (stereo not given) | 19 |
| COc1ccc(CCC(=O)N2CCN(c3nc(C)ns3)CC2)cc1 | 6.7 |

From ChEMBL document CHEMBL4513216, “Probing the Open Global Health Chemical Diversity Library for Multistage-Active Starting Points for Next-Generation Antimalarials” (ACS Infect Dis, 2020)
